Measured values from PubChem BioAssay (NCATS).
Records with an inconclusive call do not appear. A call without a number means that no potency is given here. Active and inactive are the calls of the source. Calls follow the shape of the dose curve; as a rule, active = well fitted inhibition curve with a large enough effect; inconclusive = small, poorly fitted or top-dose-only effect; inactive = flat fitted curve, though single readings scatter.

How the values were obtained:
Assay in all cases: qHTS profiling for inhibitors of Plasmodium falciparum proliferation (AID 504749); also: nearly all actives have a fitted effect of over 60% in size
Settings in all cases: P. falciparum in erythrocytes, SYBR Green DNA, 72 h; series mostly up to 28.7 µM
CP247 = test system: CP247
Outline: (§1)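 Quantitative HTS: compounds pinned into medium, infected erythrocytes added (0.3% parasitemia, 2.5% hematocrit), 72 h culture at 37 C under 5% CO2. Saponin/Triton lysis with SYBR Green I, overnight RT, then fluorescence read.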

CP250 = test system: CP250
Outline: as §1

CP252 = test system: CP252
Outline: as §1

CP256 = test system: CP256
Outline: as §1

CP262 = test system: CP262
Outline: as §1

CP265 = test system: CP265
Outline: as §1

CP266 = test system: CP266
Outline: as §1

CP268 = test system: CP268
Outline: as §1

CP269 = test system: CP269
Outline: as §1

CP286 = test system: CP286
Outline: as §1

CP291 = test system: CP291
Outline: as §1

CP297 = test system: CP297
Outline: as §1

CP305 = test system: CP305
Outline: as §1

CP315 = test system: CP315
Outline: as §1

CP325 = test system: CP325
Outline: as §1

CP329 = test system: CP329
Outline: as §1

CP335 = test system: CP335
Outline: as §1

DFO2036 = test system: DFO2036
Outline: as §1

CP260 = test system: CP260
Outline: as §1

DIV14 = test system: DIV14
Outline: as §1
Potency is read from the fitted curve at half-maximal effect.

c1ccc2sc(SN3CCOCC3)nc2c1
Potency (CP247): inactive
Potency (CP250): inactive
Potency (CP252): inactive
Potency (CP256): inactive
Potency (CP262): inactive
Potency (CP265): inactive
Potency (CP266): inactive
Potency (CP268): inactive
Potency (CP269): inactive
Potency (CP286): inactive
Potency (CP291): inactive
Potency (CP297): inactive
Potency (CP305): inactive
Potency (CP315): inactive
Potency (CP325): inactive
Potency (CP329): inactive
Potency (CP335): inactive
Potency (DFO2036): inactive

Cc1nc2ccccc2n1Cc1ccc(Cl)cc1
Potency (CP250): inactive
Potency (CP260): inactive
Potency (CP268): inactive
Potency (CP269): inactive
Potency (CP286): inactive
Potency (CP291): inactive
Potency (CP297): inactive
Potency (CP305): inactive
Potency (CP315): inactive
Potency (DIV14): inactive

O=C(O)c1cc(O)c(O)c(O)c1
Potency (CP250): 5.62 µM (active)
Potency (CP252): inactive
Potency (CP256): inactive
Potency (CP265): inactive
Potency (CP266): inactive
Potency (CP268): inactive
Potency (CP269): inactive
Potency (CP286): inactive
Potency (CP291): inactive
Potency (CP297): inactive
Potency (CP305): inactive
Potency (CP315): inactive
Potency (CP325): inactive
Potency (CP329): inactive
Potency (DFO2036): inactive

CCOc1ccc2nc(S(N)(=O)=O)sc2c1
Potency (CP247): inactive
Potency (CP250): inactive
Potency (CP252): inactive
Potency (CP256): inactive
Potency (CP260): inactive
Potency (CP262): inactive
Potency (CP265): inactive
Potency (CP266): inactive
Potency (CP268): inactive
Potency (CP269): inactive
Potency (CP286): inactive
Potency (CP297): inactive
Potency (CP305): inactive
Potency (CP315): inactive
Potency (CP325): inactive
Potency (CP329): inactive
Potency (CP335): inactive
Potency (DFO2036): inactive
Potency (DIV14): inactive

CCCSc1ccc2nc(NC(=O)OC)[nH]c2c1
Potency (CP250): inactive
Potency (CP252): inactive
Potency (CP256): inactive
Potency (CP260): inactive
Potency (CP262): inactive
Potency (CP265): inactive
Potency (CP266): inactive
Potency (CP268): inactive
Potency (CP269): inactive
Potency (CP286): inactive
Potency (CP291): inactive
Potency (CP297): inactive
Potency (CP305): inactive
Potency (CP315): inactive
Potency (CP325): inactive
Potency (CP329): inactive
Potency (CP335): inactive
Potency (DFO2036): inactive
Potency (DIV14): inactive

c1ccc2sc(SSc3nc4ccccc4s3)nc2c1
Potency (CP247): inactive
Potency (CP250): inactive
Potency (CP252): inactive
Potency (CP256): inactive
Potency (CP260): inactive
Potency (CP262): inactive
Potency (CP265): inactive
Potency (CP268): inactive
Potency (CP269): inactive
Potency (CP286): inactive
Potency (CP291): inactive
Potency (CP297): inactive
Potency (CP305): inactive
Potency (CP315): inactive
Potency (CP325): inactive
Potency (CP329): inactive
Potency (CP335): inactive
Potency (DFO2036): inactive
Potency (DIV14): inactive

CCOC(=O)c1ccccc1O
Potency (CP247): inactive
Potency (CP252): inactive
Potency (CP256): inactive
Potency (CP260): inactive
Potency (CP262): inactive
Potency (CP265): inactive
Potency (CP266): inactive
Potency (CP268): inactive
Potency (CP269): inactive
Potency (CP286): inactive
Potency (CP291): inactive
Potency (CP297): inactive
Potency (CP305): inactive
Potency (CP315): inactive
Potency (CP325): inactive
Potency (CP329): inactive
Potency (CP335): inactive
Potency (DFO2036): inactive
Potency (DIV14): inactive

CN1CCN(c2cc3c(nn2)Oc2ccccc2N3C)CC1
Potency (CP247): inactive
Potency (CP250): inactive
Potency (CP252): inactive
Potency (CP256): inactive
Potency (CP260): inactive
Potency (CP262): inactive
Potency (CP265): inactive
Potency (CP268): inactive
Potency (CP269): inactive
Potency (CP286): inactive
Potency (CP291): inactive
Potency (CP297): inactive
Potency (CP305): inactive
Potency (CP315): inactive
Potency (CP325): inactive
Potency (CP329): inactive
Potency (CP335): inactive
Potency (DFO2036): inactive
Potency (DIV14): inactive

COc1cc(/C=C/C(=O)CC(=O)/C=C/c2ccc(O)c(OC)c2)ccc1O
Potency (CP247): 8.91 µM (active)
Potency (CP250): 8.91 µM (active)
Potency (CP297): 13.5 µM (active)
Potency (DIV14): 16.9 µM (active)

CCCCCC[C@@H](O)C/C=C\CCCCCCCC(=O)O
Potency (CP247): inactive
Potency (CP250): inactive
Potency (CP252): inactive
Potency (CP256): inactive
Potency (CP260): inactive
Potency (CP262): inactive
Potency (CP265): inactive
Potency (CP268): inactive
Potency (CP269): inactive
Potency (CP286): inactive
Potency (CP291): inactive
Potency (CP297): inactive
Potency (CP305): inactive
Potency (CP315): inactive
Potency (CP325): inactive
Potency (CP329): inactive
Potency (CP335): inactive
Potency (DFO2036): inactive
Potency (DIV14): inactive

CN1[C@@H]2CC[C@H]1CC(OC(=O)C(CO)c1ccccc1)C2 (stereo not given in full)
Potency (CP247): inactive
Potency (CP250): inactive
Potency (CP252): inactive
Potency (CP260): inactive
Potency (CP262): inactive
Potency (CP265): inactive
Potency (CP266): inactive
Potency (CP268): inactive
Potency (CP269): inactive
Potency (CP286): inactive
Potency (CP291): inactive
Potency (CP297): inactive
Potency (CP305): inactive
Potency (CP315): inactive
Potency (CP325): inactive
Potency (CP329): inactive
Potency (CP335): inactive
Potency (DFO2036): inactive
Potency (DIV14): inactive
